From PubChem
M1 ag = M1 muscarinic receptor agonism. CHO-M1 cells, Fluo-4 calcium fluorescence, agonist mode; active compounds read high. B-score at 10 µM. actives 3% (n = 64,000). AID 626;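 active means fluorescence rise, raw or as B-score row- and column-corrected plate score, outside the 99.7% band of its plate's samples, either direction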
D1 mod = allosteric modulators of human D1 dopamine receptor; actives 5.9% (n = 58,000); B-score at 10 µM; AID 641; HEK293 D1, CRE-luciferase, dopamine EC30 potentiation; actives deviate in either direction;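 active means luminescence count or its row- and column-corrected plate score outside the 99.7% band of the plate's sample wells, on either side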
Htt clearance = compounds clearing mutant huntingtin protein | HeLa Exon1htt(103Q)mCFP, aggregate imaging; zero = plate's median compound well | inhibition, % at 1.5 µM | actives 0.42% (n = 47,000);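 active means inhibition of aggregate fluorescence above about 70%, also judged a hit by eye on the cell image, limit read from the data, passing the limit was not always enough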;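 further: cells exposed to compound for three days before fixation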
WNV NS2B-NS3 inh = blocks West Nile virus NS2B-NS3 protease activity. P06935. WNV NS2B-NS3 protease, fluorogenic substrate Ex360/Em465; active compounds read low. z-score (concentration not given with the values). actives 0.18% (n = 65,000). AID 577; in the data active means z-score below about -3
Target sequence (P06935 1371-1501 limits assumed): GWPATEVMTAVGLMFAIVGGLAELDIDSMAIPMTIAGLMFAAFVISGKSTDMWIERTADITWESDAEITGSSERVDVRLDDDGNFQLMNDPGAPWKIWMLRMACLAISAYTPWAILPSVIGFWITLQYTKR
Target sequence (P06935 1502-1679 limits assumed): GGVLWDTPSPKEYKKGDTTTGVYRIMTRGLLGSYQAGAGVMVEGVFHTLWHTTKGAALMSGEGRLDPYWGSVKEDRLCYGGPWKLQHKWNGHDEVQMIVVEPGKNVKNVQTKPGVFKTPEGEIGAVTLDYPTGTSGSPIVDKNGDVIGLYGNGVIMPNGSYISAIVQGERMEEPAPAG
M1 antagonist = M1 muscarinic receptor (rat) antagonism. CHO-M1 cells, Fluo-4 calcium, ACh EC80 antagonist mode; active compounds read low. actives 3.4% (n = 64,000). B-score at 10 µM. P08482;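 active means calcium fluorescence response, raw or row-and-column corrected B-score, differing from the plate sample mean either way at a set confidence level, mostly lower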
D1 PAM confirm = confirmation of human D1 dopamine receptor allosteric modulators | shares compounds with D1 mod | HEK293 D1 CRE-luciferase, dopamine EC30 potentiation; active compounds read high | actives 88% (n = 2,200) | luminescence at 10 µM | AID 642;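 active means luminescence in either of two replicates above the same-plate mean plus 3 SD of the low-dose dopamine control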
D1 no dopamine = secondary test of D1 modulators: activity without dopamine. shares compounds with D1 mod. HEK293 D1 CRE-luciferase, luminescence, no dopamine; active compounds read high. luminescence at 10 µM. actives 0.8% (n = 1,900). AID 646; in the data active means luminescence above about 3900
Isoprot counter = alters isoproterenol CRE-luciferase response in HEK293 cells; shares compounds with D1 mod; HEK293 D1 CRE-luciferase, isoproterenol EC30 counter-screen; calls only at 10 µM; actives 63% (n = 2,200); AID 647;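 active means luminescence in either replicate above plate mean of wells with a partly effective reference agonist dose plus 3 SD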;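 further: isoproterenol raises cAMP through native beta-adrenoceptor Gs so signal bypasses D1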
Each line names hits and unclear results; the compound was inactive in the other large screens (follow-up assays come after a bar, where shown). In the library only some 8.9% were active in any assay of this set; here they are far more common.

CCn1c(-c2ccsc2)nc2c1c(=O)[nH]c(=O)n2Cc1ccccc1	D1 mod 6.34 (no result: Htt clearance) | D1 PAM confirm 16576 | D1 no dopamine inactive | Isoprot counter active
CCN(CC)c1ncccc1C(=O)NCc1cccs1	D1 mod 7.6 | D1 PAM confirm 13524 | D1 no dopamine inactive | Isoprot counter active
CCCSc1nc2c(cnn2-c2ccccc2)c(=O)[nH]1	D1 mod 11 (no result: Htt clearance) | D1 PAM confirm 17784 | D1 no dopamine inactive | Isoprot counter active
Cc1ccc(-n2c(SCC(=O)OC(C)C)nnc2-c2ccncc2)cc1	none
O=C(NCc1ccco1)c1cccc2c1C(=O)N(C1CCCCC1)C2	D1 mod 17 (no result: M1 ag, Htt clearance, M1 antagonist) | D1 PAM confirm 21064 | D1 no dopamine inactive | Isoprot counter active
CCC(C)Sc1nc2c(cnn2-c2ccccc2)c(=O)[nH]1 (stereo not given)	D1 mod 12 (no result: Htt clearance) | D1 PAM confirm 13072 | D1 no dopamine inactive | Isoprot counter active
COc1ccc(-c2nc(CCNC(=O)c3ccco3)cs2)cc1OC	D1 mod 24 (no result: Htt clearance) | D1 PAM confirm 24816 | D1 no dopamine inactive | Isoprot counter active
CCOc1ccc(-c2noc(CCC(=O)NC)n2)cc1OCC	D1 mod 12 (no result: M1 ag, Htt clearance, M1 antagonist) | D1 PAM confirm 19240 | D1 no dopamine inactive | Isoprot counter active
O=C(NC(Cc1ccccc1)C(=O)OCC(=O)N1CCc2ccccc21)c1ccco1 (stereo not given)	D1 mod 3.1 (no result: Htt clearance) | D1 PAM confirm inactive | D1 no dopamine inactive | Isoprot counter inactive
CCOC(=O)CNC(=O)C1CCCN(c2ncccn2)C1 (stereo not given)	none (no result: Htt clearance)
Clc1ccc(-c2nnc3n2CCCCC3)cc1	none (no result: M1 ag, D1 mod, WNV NS2B-NS3 inh, M1 antagonist)
N#Cc1cc2c(nc1SCC(=O)N1CCCCC1)CCCCC2	D1 mod 3.84 | D1 PAM confirm 10608 | Isoprot counter active
CCCCCn1c(SCCOCC)nc2c1c(=O)[nH]c(=O)n2C	D1 mod 9.56 | D1 PAM confirm 20192 | D1 no dopamine inactive | Isoprot counter active
CCCCNC(=O)CN1C(=O)C(CC)Oc2ccc(Cl)cc21 (stereo not given)	none
O=c1[nH]c(CN2CCCCC2)nc2c1C1(CCCC1)Cc1ccccc1-2	none (no result: D1 mod)
CCc1ccc(C(=O)NCC2COc3ccccc3O2)o1 (stereo not given)	D1 mod 3.65 (no result: M1 ag, Htt clearance, M1 antagonist) | D1 PAM confirm inactive | D1 no dopamine inactive | Isoprot counter inactive
COc1cccc(/C=N/n2c(SC)nnc2-c2ccccc2)c1OC	D1 mod 6 | D1 PAM confirm 8100 | D1 no dopamine inactive | Isoprot counter active
C/C(=N\O)C1(C)N(O)C(C)(C)C(c2ccco2)=[N+]1[O-] (stereo not given)	none (no result: Htt clearance)
CN(C)c1ccc(/C(=N\O)c2ccccc2)cc1	D1 mod 3.6 | D1 PAM confirm 16920 | D1 no dopamine inactive | Isoprot counter active
C=CCn1c(SCc2nc3ccccc3c(=O)[nH]2)nnc1-c1cc2cc(Cl)ccc2o1	none (no result: Htt clearance)
Cn1c(=O)[nH]c(=O)c2c1nc(Sc1ccccc1)n2CCc1ccccc1	D1 mod 9.22 | D1 PAM confirm 20140 | D1 no dopamine inactive | Isoprot counter active
CCS(=O)(=O)CCSc1nc2c(cc1C#N)CCCC2	D1 mod 5.48 | D1 PAM confirm 19348 | D1 no dopamine inactive | Isoprot counter active
CCc1nnc(NC(=O)CSc2nc(C)c3c(c2C#N)CCCC3)s1	D1 mod 5.77 | D1 PAM confirm 11752 | Isoprot counter active
COc1ccc(OC)c(CNc2nc3ccccc3n2CCN2CCCCC2)c1	none (no result: M1 ag, M1 antagonist)
COc1ccccc1-c1nnc2n1N=C(c1ccc(O)c(O)c1)CS2	D1 mod 22.9 | D1 PAM confirm 21320 | Isoprot counter active
COc1ccc(NC(=O)CSc2nc(C)c3c(c2C#N)CCCC3)cc1	none (no result: M1 ag, D1 mod, WNV NS2B-NS3 inh, M1 antagonist)
CCCCC1CC1C(=O)Nc1ccc(OC)c(OC)c1 (stereo not given)	none (no result: D1 mod, Htt clearance)
CN1CCN(CCNC(=O)c2cc3c(=O)n(C)c4ccccc4c3n2C)CC1	D1 mod 4.6 (no result: Htt clearance) | D1 PAM confirm inactive | Isoprot counter inactive
Cc1sc2nc(SC(C)C)nc(N)c2c1C	D1 mod 14 (no result: Htt clearance) | D1 PAM confirm 13552 | D1 no dopamine inactive | Isoprot counter active
CCOc1ccc(N2CC(C(=O)Oc3ccccc3)CC2=O)cc1 (stereo not given)	none
Brc1ccccc1C1=Nn2c(nnc2-c2ccccc2)SC1	D1 mod 11.6 (no result: Htt clearance) | D1 PAM confirm 13500 | D1 no dopamine inactive | Isoprot counter active
CCOC(=O)c1ccccc1NS(=O)(=O)c1ccccc1F	none
N#Cc1cc2c(nc1SCC(=O)Nc1sc3c(c1C#N)CCC3)CCCCC2	D1 mod 5.98 (no result: Htt clearance) | D1 PAM confirm 10448 | D1 no dopamine inactive | Isoprot counter active
COC(=O)c1cc(Nc2ncnc3c2cnn3-c2ccccc2)cc(C(=O)OC)c1	none (no result: Htt clearance)
O=C(NCCCN1CCN(c2ccccc2F)CC1)C1CCN(S(=O)(=O)N2CCOCC2)CC1	D1 mod 14.4 | D1 PAM confirm 15768 | D1 no dopamine 10072 | Isoprot counter active
Cc1cccc(N2C(N)=NC(N)=NC23CCCCC3)c1	none
Cc1cc(C)nc(N2CCCC(C(=O)Nc3ccc4nc(C)c(C)nc4c3)C2)n1 (stereo not given)	none
Cc1c(C(=O)NC2CC2)oc2ccc(S(=O)(=O)N3CCCCCC3)cc12	none (no result: Htt clearance)
COC(=O)c1sc2ccccc2c1N	none (no result: Htt clearance)
CCOc1ncccc1C(=O)NCC1COc2ccccc2O1 (stereo not given)	D1 mod 12.6 | D1 PAM confirm 17888 | Isoprot counter active
COc1ccccc1Nc1nc(N)nc(CN2CCc3ccccc3C2)n1	none
CC(=O)c1ccc(OCC(O)CN2CCC(C)CC2)cc1 (stereo not given)	none (no result: Htt clearance)
COc1ccc(-n2nc3ccccc3n2)cc1	D1 mod 3.2 (no result: Htt clearance) | D1 PAM confirm 10504 | D1 no dopamine inactive | Isoprot counter inactive
O=C(NCCO)C(c1ccccc1)c1ccccc1	none (no result: Htt clearance)
COC(=O)CN(c1ccc(OC)cc1)S(=O)(=O)c1ccc(OC)c(OC)c1	D1 mod 3 | D1 PAM confirm 10376 | D1 no dopamine inactive | Isoprot counter active
COc1cccc(C2N(c3cccc(Cl)c3)C(=O)C3CCCN32)c1 (stereo not given)	none
COC(=O)c1cc2occc2n1Cc1c(F)cccc1Cl	none
CC(=O)OC1CC(C)N(C(=O)c2ccccc2)c2ccc(C)cc21 (stereo not given)	D1 mod 11 | D1 PAM confirm 11832 | D1 no dopamine inactive | Isoprot counter active
CCOc1ccc(N(CC(=O)OC)S(=O)(=O)c2ccc(OC)c(OC)c2)cc1	D1 mod 3.6 (no result: Htt clearance) | D1 PAM confirm 12916 | D1 no dopamine inactive | Isoprot counter active
